L3MBTL1 inh: blocks human L3MBTL1 | Q9Y468 | Potency, µM (top dose mostly 57.1 µM), inactives show at the highest dose activity, negative = inhibition, most hits filed as inhibitors | hit rate 0.66% among 230,000 | AlphaScreen L3MBTL1–H3K9me1 peptide binding | AID 485360; further: on the % scale 0 is the no-effect control and ±100 the full control effect; nearly all actives have a fitted effect of over 60% in size
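Read-out is AlphaScreen signal from streptavidin donor and nickel chelate acceptor beads (10 ug/mL final each) bridging L3MBTL1 (50 nM) and biotinylated K9-monomethylated H3(1-15) peptide (75 nM), after 30 min compound exposure at room temperature.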
G9a block: inhibitors of human histone lysine methyltransferase G9a | Q96KQ7 | G9a H3K9 monomethylation, AlphaScreen, 2 h | Potency, µM (highest dose often 102 µM), inactives show top-dose activity, negative = inhibition, hits mostly inhibitors | hit rate 8.8% among 350,000 | AID 504332; further: on the % scale 0 is the no-effect control and ±100 the full control effect; nearly all actives have a fitted effect of over 75% in size
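Signal arises when biotinylated H3K9 peptide, once monomethylated, bridges streptavidin donor and antibody-captured acceptor beads. Enzyme at 20 nM was preincubated 15 min with test compounds; peptide 500 nM and SAM 20 uM then reacted for 2 h.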
BAZ2B block: BAZ2B (human) inhibition; AID 504333; hit rate 4.4% among 360,000; Potency, µM (highest dose often 114 µM), for the others: at the highest dose activity change, negative = inhibition, actives largely listed as inhibitors; AlphaScreen BAZ2B-H3K14Ac peptide displacement; further: on the % scale 0 is the no-effect control and ±100 the full control effect; nearly all actives have a fitted effect of over 60% in size
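Complex of BAZ2B and biotin-H3K14Ac (50 nM apiece) forms over 30 min at RT, then faces library compounds up to 110 uM for another 30 min; AlphaScreen beads added, 20 min dark incubation, luminescence read.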
Sfp PPTase inh: blocks B. subtilis Sfp PPTase activity. Potency, µM, for inactives: largest response in the series, negative = inhibition, usual class: inhibitors. Biochemical Sfp PPTase activity, qHTS. Q9F4F7. hit rate 3.5% among 310,000;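 further: the enzyme is Sfp with the accession as filed and its product quenches rhodamine fluorescence; 0% = enzyme reaction without inhibitor and -100% = no enzyme wells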
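Fluorescence-quenching assay with 15 nM Sfp, 5 uM rhodamine-CoA and 12.5 uM BHQ-2-labelled ybbR peptide in pH 7.6 Hepes/MgCl2 buffer. Enzyme was pre-incubated with compound for 15 min at room temperature. Rate was taken from the 30-min fluorescence change (525/598 nm).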
HP1b binding inh: blocks HP1-beta chromodomain binding to methylated histone tails | P83916 | AlphaScreen HP1-beta / biotin-H3K9me3 peptide binding | Potency, µM (doses to about 114 µM), inactives show top-dose activity change, negative = inhibition, most hits filed as inhibitors | hit rate 0.56% among 390,000 | AID 540317; further: nearly all actives have a fitted effect of over 70% in size
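AlphaScreen: HP1-beta (50 nM) preformed 30 min with biotin-H3(1-18)K9me3 peptide (50 nM) in PBS pH 7.4, 0.01% Tween-20. Compound added for 30 min at RT, then streptavidin donor/nickel chelate acceptor beads (10 ug/mL) for 30 min.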
JMJD2A Tudor inh: inhibitors of human JMJD2A Tudor domain | O75164 | hit rate 4.4% among 390,000 | AlphaScreen JMJD2A-Tudor / H3K4me3 peptide binding | Potency, µM (doses to about 114 µM), inactives show at the top dose activity change, negative = inhibition, usual class: inhibitors; further: on the % scale 0 is the no-effect control and ±100 the full control effect; nearly all actives have a fitted effect of over 50% in size
Target sequence (O75164 whole entry, looked up, the tested form may be a part): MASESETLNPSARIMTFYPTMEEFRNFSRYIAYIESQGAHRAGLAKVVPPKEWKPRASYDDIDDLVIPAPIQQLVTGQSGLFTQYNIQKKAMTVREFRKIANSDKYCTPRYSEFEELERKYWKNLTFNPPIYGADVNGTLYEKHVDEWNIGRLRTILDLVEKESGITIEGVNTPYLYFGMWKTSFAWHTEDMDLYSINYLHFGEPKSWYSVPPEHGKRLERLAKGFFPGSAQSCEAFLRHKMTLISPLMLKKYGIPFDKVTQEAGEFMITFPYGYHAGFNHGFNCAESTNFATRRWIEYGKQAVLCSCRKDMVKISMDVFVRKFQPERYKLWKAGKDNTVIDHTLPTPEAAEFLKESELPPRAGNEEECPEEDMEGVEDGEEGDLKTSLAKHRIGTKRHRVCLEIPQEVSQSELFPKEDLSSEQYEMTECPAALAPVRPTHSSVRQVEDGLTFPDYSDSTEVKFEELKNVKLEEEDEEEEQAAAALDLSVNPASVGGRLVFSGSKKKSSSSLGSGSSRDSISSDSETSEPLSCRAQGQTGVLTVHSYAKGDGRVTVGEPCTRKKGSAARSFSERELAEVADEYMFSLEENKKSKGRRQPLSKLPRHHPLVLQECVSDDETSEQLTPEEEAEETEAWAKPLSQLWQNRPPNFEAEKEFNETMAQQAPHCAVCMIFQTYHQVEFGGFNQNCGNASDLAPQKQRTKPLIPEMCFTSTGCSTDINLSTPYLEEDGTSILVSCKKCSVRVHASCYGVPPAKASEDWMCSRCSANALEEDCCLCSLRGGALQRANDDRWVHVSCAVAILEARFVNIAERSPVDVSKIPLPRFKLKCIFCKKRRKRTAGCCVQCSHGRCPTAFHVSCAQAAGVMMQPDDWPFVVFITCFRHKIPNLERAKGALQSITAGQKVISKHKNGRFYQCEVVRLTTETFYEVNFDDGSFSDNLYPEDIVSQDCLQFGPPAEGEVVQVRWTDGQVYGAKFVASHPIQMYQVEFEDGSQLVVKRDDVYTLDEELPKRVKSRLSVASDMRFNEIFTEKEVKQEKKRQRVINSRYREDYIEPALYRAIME
The depositor's hits bear a star; ? = inconclusive; · = not tested or not shown; ! = a repeat was not active; [ ] = dose if it differs, or a comment. Only some compounds are listed: those with a hit (about 12% of all), similar ones and a draw of the others. The call rests on the fitted dose curve; in most records, active means well fitted curve in the direction sought with a large enough effect; inconclusive means small, poorly fitted or top-dose-only effect, or another doubt; inactive means no such curve, though single readings can be large; an effect the other way counts as inactive or inconclusive. Potency means the concentration at half of the fitted maximal effect.

SMILES	L3MBTL1 inh	G9a block	BAZ2B block	Sfp PPTase inh	HP1b binding inh	JMJD2A Tudor inh
COc1ccc(Nc2cc(C)nc(NCc3ccccc3)n2)cc1	?	50µM*	-36%	32µM*	-31%	?
CCOC(=O)c1sc(C)nc1C1CCN(C(=O)OCC)CC1	·	45µM*	-6%	-14%	-8%	2%
CNc1sc(C(=O)c2ccc(F)cc2)c(N)c1-c1nc2ccccc2s1	·	8.9µM*	50µM*	-19%	-29%	?
Cc1cccc2sc(NNC(=O)c3ccc(S(=O)(=O)N4CC(C)CC(C)C4)cc3)nc12 (configuration not stated)	?	50µM*	8.9µM*	?	-16%	22µM*
CCCCNC(=S)NCCN1CCN(C(=S)NCCCC)CC1	-2%	0%	-37%	15%	33%	-13%
COc1ccccc1CNC(=O)CCc1c(C)c2cc3c(C)coc3cc2oc1=O	·	-35%[59 µM]	-14%	·	4%	-28%
O=c1cc(-c2ccc(O)cc2)oc2cc(O)cc(O)c12	·	21%[59 µM]	·	32µM*!	15%	-26%
O=C(CCN1CCCCC1)Nc1cccc(Br)c1	5%	·	6%	6%	32%	-4%
Cc1cccc(N2CCN(C(=O)c3cccc(N4C(=O)C5C6C=CC(C6)C5C4=O)c3)CC2C)c1 (configuration not stated)	·	-45%	-26%	5%	22%	-24%
O=C(CSc1n[nH]c(-c2ccccn2)n1)Nc1ccccc1F	·	29%	4.5µM*	?	29%	2.5µM*
CSCC[C@H](NC(=O)[C@@H]1Cc2ccccc2CN1)C(=O)NC(C)c1ccccc1 (some centres not stated)	·	22µM*	-28%	5%	21%	?
CCCCCCCCCCCCOCCCN	·	1%[12.7 µM]	·	4%	·	·
CCCCN(CC)CCNC(=O)c1cc2c(=O)oc3ccc(C)cc3c2s1	·	-41%[59 µM]	-21%	·	15%	-28%
Cc1ccc(S(=O)(=O)N2CCCC(C(=O)NC3CCCC3)C2)cc1Cl (configuration not stated)	·	9%	-3%	20%	38%	-5%
CCN(CC)c1ccc(CN(C(=O)c2cc(=O)c3ccccc3o2)C2CCS(=O)(=O)C2)cc1 (configuration not stated)	·	?	?	·	-7%	?
CCOC(=O)C1=C(C)N(C)C(=O)C1CC(=O)O (configuration not stated)	0%	-16%[59 µM]	-3%	12%	-58%	56µM*
CC(=O)c1c(N2CCN(c3ccccc3)CC2)nc(=S)n(-c2ccccc2)c1C	-4%	-33%[59 µM]	-19%	79µM*	0%	-32%
Cc1noc(C)c1-c1nc(N(C)Cc2ccco2)c2ccccc2n1	·	-31%[0.501 µM]	·	79µM*	·	·
CCN(CC)CCNS(=O)(=O)c1ccc(Cl)cc1	0%	?	3%	12%	29%	-8%[57.1 µM]
C=CCc1ccc(OCCOCCNCCCC)c(OC)c1	·	?	50µM*	?	?	4µM*
COc1ccc(S(=O)(=O)N(C(C)=O)c2ccc(OC(C)=O)c3ccccc23)cc1[N+](=O)[O-]	-5%	79µM*	4%	9%	41%	-25%
COCCCn1c(=O)/c(=C\c2ccccc2OC(F)F)s/c1=C(/C#N)C(=O)NC(C)C	-1%	12%[59 µM]	-9%	12%	6%	-18%
COc1ccc(NS(=O)(=O)c2cc3[nH]c(=O)c(=O)[nH]c3cc2C)cc1Cl	·	-30%[59 µM]	-15%	·	17%	-18%
CCN(CC)CCN1C(=O)C(=O)/C(=C(/O)c2ccc(C)cc2)C1c1cccnc1 (configuration not stated)	·	·	-39%	24%	57%	-7%
Cc1ccc2nc(-c3ccc(NC(=O)CN4C(=O)c5ccccc5C4=O)cc3)sc2c1	5%	-18%[59 µM]	11%	-5%	35%	-9%
SMILES	L3MBTL1 inh	G9a block	BAZ2B block	Sfp PPTase inh	HP1b binding inh	JMJD2A Tudor inh
CC1CCN(CCOc2cc(Cl)ccc2Cl)CC1	-4%	?	50µM*	-14%	?	3.5µM*
COc1ccc(C(=S)N2CCOCC2)cc1OC(=O)c1ccc(C)cc1	·	45µM*	?	-1%	-20%	?
COc1ccc(OC)c(CCNC(=O)c2cc3c(=O)oc4ccc(C)cc4c3s2)c1	·	-29%[59 µM]	-9%	·	46%	0%
CCCN1C(=O)CN(C2CCCCCC2)C(=O)C1c1ccc(OCC)c(OC)c1 (configuration not stated)	·	7%[59 µM]	-5%	·	12%	-25%
Cc1cc(C(=O)OCC(=O)NC2CCCCC2)c(C)o1	·	3%	?	24%	21%	-13%
CCc1ccc2[nH]c(C(=O)N(C)c3ccc(F)cc3F)cc2c1	·	40µM*	-12%	?	27%	-13%
CC1(C)CC(=O)C2=C(C1)OC(N)=C(C#N)C2c1cccs1 (configuration not stated)	1%	4%	-1%	10%	26%	7%
Nc1c(C(=O)O)sc2nc(-c3ccccc3)cc(-c3ccc(Cl)cc3)c12	3%	-9%	?	-21%	10%	?
O=C(O)c1cc(N(Cc2ccccc2O)Cc2ccccc2O)ccc1O	·	·	·	56µM*	-28%	50µM*
CN(C)S(=O)(=O)c1ccc(NC(=O)COC(=O)c2ccccn2)cc1	5%	50µM*	?	12%	17%	?
COc1ccccc1-c1nnc(C2CCN(C(=O)c3ccc(C)cc3)CC2)o1	·	7%[59 µM]	-9%	·	47%	-2%
c1ccc(Cc2nnc3sc(-c4ccco4)nn23)cc1	-14%	35µM*	?	-5%	?	?
COc1ccc(C(=O)/C=C/Nc2ccc(S(=O)(=O)Nc3cc(OC)nc(OC)n3)cc2)c(OC)c1	·	25µM*	-22%	-4%	10%	-26%
CC1=C(C(=O)OCc2ccc(C)cc2)C(c2ccccc2C(F)(F)F)CC(=O)N1 (configuration not stated)	·	-38%[59 µM]	-5%	·	19%	-5%
CCOC(=O)c1ccc(NC(=O)CCc2c(C)nc3c(c(C)nn3-c3ccccc3)c2C)cc1	·	3%[59 µM]	-1%	·	16%	?
Cn1c(Cc2ccc3c(c2)OCO3)nnc1SCC(=O)N1CCc2ccccc2C1	0%	45µM*	10%	19%	6%	-22%
Nc1ncnc(N)c1N=Nc1ccccc1	-5%	5%	-6%	7%	16%	-15%
COc1ccc(-c2ccc(/C=C3/C(=N)N4C=CSC4=NC3=O)o2)c([N+](=O)[O-])c1	-2%	?	?	-18%	-5%	?
O=C(N=Nc1c(O)[nH]c2ccccc12)c1cc(NS(=O)(=O)c2cccs2)cc(NS(=O)(=O)c2cccs2)c1	-27%	-2%	-18%	-5%	0%	-21%

Source: PubChem
